Several values for one entry are separate records, joined by “and”; a condition that tells them apart may be missing. Identical values can stand only once. The campaign covered roughly 5,500 compounds. About 2,000 (36%) were called active. Not shown: some 18% with an inconclusive outcome. No stated cut-off is given here; in the data, active means normalized growth mostly below about 0.91 (no sharp cut-off); inconclusive means no clear call, values can overlap the other calls; inactive means mostly above about 0.92. Some of the results follow.
Test: chemical genetic growth profiling, strain panel (AID 1159580);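 further: tested at 20 µM; growth read once vehicle control cultures reached saturation at 30 °C; 1 = growth at the plate median or of vehicle wells; lower values mean less growth of the strain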
Conditions: S. cerevisiae deletion strains, growth OD

Measured: normalized growth

CC(C)[N+](C)(CCOC(=O)C1c2ccccc2Oc2ccccc21)C(C)C
inactive: locus YAL013W, strain DEP1, hits give low values 1.01 | locus YAL021C, strain ccr4, hits give low values 1.01 | locus YAL026C, strain drs2, hits give low values 1.03 | locus YAL030W, strain snc1, hits give low values 1.02 | locus YAL040C, strain CLN3, hits give low values 1.01 | locus YBL061C, strain skt5, hits give low values 0.989 | locus YBR009C, strain hhf1, hits give low values 0.997 | locus YBR021W, strain FUR4, hits give low values 1.02 | locus YBR023C, strain chs3, hits give low values 1.02 | locus YBR171W, strain sec66, hits give low values 1.01 | locus YBR229C, strain ROT2, hits give low values 0.997 | locus YBR231C, strain swc5, hits give low values 1.01 | locus YBR279W, strain paf1, hits give low values 0.99 | locus YCL011C, strain gbp2, hits give low values 1.01 | locus YCL016C, strain dcc1, hits give low values 1.01 | locus YCL029C, strain bik1, hits give low values 1.01 | locus YCL061C, strain MRC1 (second series), hits give low values 1.01 | locus YCL069W, strain vba3, hits give low values 0.993 | locus YCR088W, strain abp1, hits give low values 1.01 | locus YDL005C, strain med2, hits give low values 1.02 | locus YDL035C, strain GPR1, hits give low values 1.01 | locus YDL040C, strain nat1, hits give low values 0.996 | locus YDL074C, strain BRE1, hits give low values 1.02 | locus YDL101C, strain DUN1, hits give low values 1 | locus YDL134C, strain PPH21, hits give low values 1 | locus YDL185W, strain tfp1, hits give low values 1 | locus YDL192W, strain arf1, hits give low values 1.01 | locus YDR001C, strain nth1, hits give low values 0.996 | locus YDR069C, strain doa4, hits give low values 1 | locus YDR101C, strain arx1, hits give low values 0.997 | locus YDR137W, strain rgp1, hits give low values 1.01 | locus YDR150W, strain NUM1, hits give low values 1.01 and 1 | locus YDR159W, strain sac3, hits give low values 0.987 | locus YDR162C, strain NBP2, hits give low values 1.02 | locus YDR195W, strain ref2 0.976 | locus YDR297W, strain sur2, hits give low values 0.999 | locus YDR318W, strain mcm21, hits give low values 1.01 | locus YDR334W, strain swr1, hits give low values 1 | locus YDR335W, strain msn5, hits give low values 1.01 | locus YDR363W, strain ESC2, hits give low values 1.05 | locus YDR388W, hits give low values 1.01 | locus YDR392W, strain spt3, hits give low values 0.98 | locus YDR502C, strain sam2, hits give low values 1 | locus YEL003W, strain gim4, hits give low values 1 | locus YEL037C, strain rad23, hits give low values 0.995 | locus YEL061C, strain CIN8 (second series), hits give low values 0.995 | locus YEL061C, strain CIN8, hits give low values 1.01 | locus YER002W, strain NOP16, hits give low values 1.02 | locus YER015W, strain faa2, hits give low values 1.01 | locus YER016W, strain bim1, hits give low values 1.01 | locus YER110C, hits give low values 1 | locus YER111C, strain swi4, hits give low values 0.993 | locus YER155C, strain BEM2 (second series), hits give low values 0.955 | locus YER155C, strain BEM2, hits give low values 1.01 | locus YER167W, strain BCK2, hits give low values 1.01 | locus YFR010W, strain ubp6, hits give low values 0.994 | locus YGL078C, strain dbp3, hits give low values 1.01 | locus YGL086W, strain mad1, hits give low values 0.998 | locus YGL167C, strain pmr1, hits give low values 0.997 | locus YGL173C, strain kem1, hits give low values 1 | locus YGL227W, strain vid30, hits give low values 1.02 | locus YGL240W, strain doc1, hits give low values 0.983 | locus YGL248W, strain PDE1, hits give low values 0.997 | locus YGL253W, strain hxk2, hits give low values 1.02 | locus YGR078C, strain PAC10, hits give low values 1 and 1.01 | locus YGR135W, strain pre9, hits give low values 1.01 | locus YGR229C, strain SMI1, hits give low values 1.02 | locus YGR252W, strain gcn5, hits give low values 0.956 | locus YHR013C, strain ard1, hits give low values 1.04 | locus YHR027C, strain rpn1, hits give low values 1.01 | locus YHR030C, strain SLT2, hits give low values 1 and 1.05 | locus YHR079C, strain IRE1 (second series), hits give low values 1.01 | locus YHR079C, strain IRE1, hits give low values 1.05 | locus YHR094C, strain hxt1, hits give low values 1 | locus YHR129C, strain ARP1, hits give low values 1 | locus YHR142W, strain chs7, hits give low values 0.994 | locus YHR200W, strain rpn10, hits give low values 1.01 | locus YIL066C, strain RNR3, hits give low values 1.01 | locus YIL073C, strain SPO22, hits give low values 1.03 | locus YIL125W, strain kgd1, hits give low values 1.01 | locus YIR030C, strain dcg1, hits give low values 1.01 | locus YJL092W, strain hpr5, hits give low values 1 | locus YJL095W, strain BCK1 (second series), hits give low values 1.01 | locus YJL095W, strain BCK1, hits give low values 0.996 and 1.01 | locus YJL115W, strain asf1, hits give low values 1 | locus YJL129C, strain trk1, hits give low values 1.01 | locus YJL134W, strain LCB3, hits give low values 1.01 | locus YJL154C, strain vps35, hits give low values 1.01 | locus YJL164C, strain tpk1, hits give low values 0.995 | locus YJL166W, strain qcr8, hits give low values 0.98 | locus YJL168C, strain set2, hits give low values 1 | locus YJL187C, strain SWE1 (second series), hits give low values 1 | locus YJR043C, strain POL32, hits give low values 1 | locus YJR066W, strain TOR1, hits give low values 0.985
